Records with an inconclusive call do not appear. Active and inactive are the calls of the source.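 How the source made its calls, unless noted: active means viability at or below 10% of carrier control in both of two separate runs; inconclusive means viability at or below 10% in only one of the two runs; inactive means the rest.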
Legend:
[1] = Her2 expression decrease, cell viability multiplex – SKBR3 breast tumor cells, AlphaScreen, ATP viability, primary screen (AID 461;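 active means Her2 level under about 52% in both replicate screens, with viability over 70% of control, limit read from the data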;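 on Her2 level: lower value means less Her2 protein in the cells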;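 on viability: percent of carrier control wells set as 100% viability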); conditions: SKBR3 Her2 protein level, 18-24 h, measured here: SKBR3 viability, ATP luminescence, at 10 µM
[2] = molecular target: Receptor tyrosine-protein kinase erbB-2 (Homo sapiens) (UniProt P04626); assay: as above; conditions: 18-24 h, at 10 µM, stronger effect = lower value
[3] = reduced viability of SK-BR-3 breast cancer cells – cell-based, 24 h, human, pilot screen (AID 572); conditions: SK-BR-3 viability, CellTiter-Glo luminescence, at 10 µM, stronger effect = lower value;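 further: compound exposure lasted between 18 and 24 h rather than exactly 24 h; 100% = carrier-treated control wells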
[4] = HUVEC growth inhibition – cell-based, human, primary screen (AID 575;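 active means viability at or below 30% in both replicate assays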;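 further: 100% = median of untreated cell wells with 0.1% DMSO on each plate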); conditions: HUVEC proliferation, CellTiter-Glo luminescence, 72 h; at 10 µM; stronger effect = lower value
[5] = H69AR cell proliferation blockers – human, duplicate replicates, primary screen (AID 580;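 active means viability at or under a set limit in both replicates, limit being median viability minus 3 SD, cut at about 48% in these data, passing the limit was not always enough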;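 further: 100% = mean luminescence of untreated wells and 0% = no signal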); conditions: H69AR lung tumor cells viability, ATP luminescence, 72 h; at 10 µM; stronger effect = lower value
[6] = MRP1 drug-resistance reversers in H69AR cells – cell-based, doxorubicin co-treatment, pilot screen (AID 601;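 active means viability loss from added drug above about 55%, and viability with drug at most 40%, in both replicates, limit read from the data, passing the limit was not always enough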); conditions: CellTiter-Glo, 72 h, at 10 µM; for differential viability (reversal): stronger effect = higher value
[7] = yeast transport mutant growth inhibition pilot in 384-well plates, post-Golgi transport modulator project (AID 636; in the data active means inhibition above about 31%); conditions: absorbance 615 nm, about 18 h, stronger effect = higher value
[8] = growth suppression of yeast trafficking mutant, preliminary HTS, modulators of trafficking downstream of Golgi apparatus project, 1536-format plate, OD 615 nm (AID 637; in the data active means inhibition above about 30%); conditions: yeast transport mutant growth, absorbance 615 nm, 18 h; stronger effect = higher value
[9] = S. cerevisiae growth inhibition in permissive medium (OD615), pilot counter-assay for S. cerevisiae lifespan shortening project, permissive growth control (AID 705;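 active means growth inhibition above 25% in both replicates, a cutoff set 3 SD above the mean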); conditions: OD615, 24 h, at 10 µM, stronger effect = higher value
[10] = S. cerevisiae growth inhibition in restrictive medium, OD615, pilot screen, restrictive growth control, yeast lifespan reduction project (AID 706;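 active means growth inhibition above a set limit, 3 SD over mean compound inhibition, in both replicates, cut at about 43% in these data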;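 further: modified DeaD lifespan yeast strain shifted to restrictive glucose medium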); conditions: OD615, 48 h, at 10 µM, stronger effect = higher value
[11] = doxorubicin toxicity protection in MRP-1 cells – H69AR cells, CellTiter-Glo, duplicate, MRP-1 activator project, pilot screen (AID 807;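 active means viability increase at or above a cutoff of the median across tested compounds plus 3 SD, cut at about 8.5% in these data, passing the limit was not always enough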;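 further: compound pretreatment 18-22 h then 72 h combined with doxorubicin; 0% = doxorubicin alone and 100% = vehicle without doxorubicin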); conditions: H69AR viability with doxorubicin, CellTiter-Glo luminescence; at 10 µM; stronger effect = higher value
[12] = viability of HCT116 without oncogenic beta-catenin – human colon tumor cells, pilot screen (AID 823;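 active means cell viability at or below a set limit in both duplicate runs, the limit being the all-compound median minus 4 SD, cut at about 23% in these data, passing the limit was not always enough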;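 further: 0% = wells killed by 20 µM Hyamine and 100% = untreated DMSO cell wells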); conditions: HCT116 beta-catenin knockout viability, CellTiter-Glo, 60 h; at 10 µM; stronger effect = lower value
[13] = viability of PTEN-null HCT116 cells – cell-based, HCT116 clonal line, CellTiter-Glo, pilot screen (AID 824;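 active means viability at or below 27.92% in each of two runs, the all-compound median minus 4 SD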;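 further: 0% = 20 µM Hyamine control and 100% = vehicle cell control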); conditions: HCT116 PTEN-deleted viability, 60 h, at 10 µM, stronger effect = lower value
[14] = RAM pathway blockade in budding yeast – dse1pr::URA3 reporter, 5-FOA selection, pilot screen (AID 869;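 active means inhibition over a set limit, the all-compound mean plus 3 SD, in both replicate runs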;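 further: 0% = DMSO wells with no growth and 100% = 10 µM 1-NA-PP1 with full growth; RAM network block rescues cells from 5-FOA so hits raise OD615 growth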); conditions: S. cerevisiae dse1pr::URA3 5-FOA growth, OD615, 2 d; at 10 µM; stronger effect = higher value; strain carries analog-sensitive mutant Cbk1 kinase
[15] = RAM signaling pathway blockade in yeast – S. cerevisiae, Pdr1DBD-CYC8 efflux-inhibited sensitized strain, primary screen (AID 1298;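 active means RAM network inhibition above 8.4% in each of two replicates, 3 SD over the compound average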;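 further: 0% = DMSO untreated cells without growth and 100% = 10 µM 1-NA-PP1 full growth; higher means more yeast growth rescued from 5-FOA killing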); conditions: S. cerevisiae cbk1-as DSE1-URA3 strain, 5-FOA growth OD615, 2 d; at 50 µM; stronger effect = higher value
[16] = H69AR cells + 2 uM doxorubicin, measured here: viability with 2 uM doxorubicin, stronger effect = lower value
[17] = H69AR cells, compound alone cytotoxicity

Receptor tyrosine-protein kinase erbB-2 (Homo sapiens), sequence (P04626 whole entry, looked up): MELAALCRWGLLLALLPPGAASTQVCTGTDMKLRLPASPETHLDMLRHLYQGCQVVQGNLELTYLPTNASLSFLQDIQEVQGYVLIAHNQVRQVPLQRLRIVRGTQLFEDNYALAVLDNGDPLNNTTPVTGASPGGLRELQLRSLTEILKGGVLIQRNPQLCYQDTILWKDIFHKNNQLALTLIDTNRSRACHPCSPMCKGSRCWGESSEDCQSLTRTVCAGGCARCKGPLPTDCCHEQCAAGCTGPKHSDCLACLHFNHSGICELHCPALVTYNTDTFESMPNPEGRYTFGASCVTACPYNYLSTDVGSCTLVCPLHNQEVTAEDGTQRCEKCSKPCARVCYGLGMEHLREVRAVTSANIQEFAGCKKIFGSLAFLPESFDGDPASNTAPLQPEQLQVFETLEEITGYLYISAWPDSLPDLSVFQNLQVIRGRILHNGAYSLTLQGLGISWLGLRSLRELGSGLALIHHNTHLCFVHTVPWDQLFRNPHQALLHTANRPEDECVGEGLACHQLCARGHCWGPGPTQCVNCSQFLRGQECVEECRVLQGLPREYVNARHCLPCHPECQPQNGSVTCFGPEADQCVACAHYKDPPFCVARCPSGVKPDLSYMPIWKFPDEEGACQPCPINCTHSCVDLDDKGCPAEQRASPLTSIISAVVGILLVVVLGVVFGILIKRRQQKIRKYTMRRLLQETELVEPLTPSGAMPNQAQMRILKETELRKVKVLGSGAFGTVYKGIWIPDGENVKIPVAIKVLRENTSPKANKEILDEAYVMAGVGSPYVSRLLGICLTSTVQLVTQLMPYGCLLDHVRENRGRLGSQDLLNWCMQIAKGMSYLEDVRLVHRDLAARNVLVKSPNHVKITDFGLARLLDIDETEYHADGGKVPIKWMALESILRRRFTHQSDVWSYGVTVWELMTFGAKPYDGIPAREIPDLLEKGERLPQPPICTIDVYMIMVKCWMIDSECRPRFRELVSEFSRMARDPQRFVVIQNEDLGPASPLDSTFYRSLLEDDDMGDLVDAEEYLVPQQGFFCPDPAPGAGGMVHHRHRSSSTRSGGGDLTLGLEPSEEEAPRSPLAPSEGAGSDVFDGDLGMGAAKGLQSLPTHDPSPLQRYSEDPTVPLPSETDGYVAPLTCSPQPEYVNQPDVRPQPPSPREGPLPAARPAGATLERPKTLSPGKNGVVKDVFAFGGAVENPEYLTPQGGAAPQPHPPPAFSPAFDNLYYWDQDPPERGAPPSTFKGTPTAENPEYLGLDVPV

Cc1[nH]nc2c1C(=O)CC(C)(C)C2
95.5%: viability [1]
83.7%: viability [6, 16]
89%: viability [6, 17]
inactive: Her2 level [2] 100% | viability [3] 95.5% | viability [4] 100% | viability [5] 89% | differential viability (reversal) ([6]; H69AR cells + 2 uM doxorubicin) 5.23% | inhibition [7] -1.67% | inhibition [8] -10.3% | growth inhibition [9] 2.65% | growth inhibition [10] -3.72% | viability increase [11] -4.31% | viability [12] 95.8% | viability [13] 94% | inhibition [14] 1.44% | RAM network inhibition [15] 1.23%

CC(OC(=O)C1CC=CCC1C(N)=O)C(Cl)=C(Cl)Cl (configuration not stated)
inactive: Her2 level [2] 105% | viability [3] 88% | viability [4] 80.8% | viability [5] 93.7% | differential viability (reversal) ([6]; H69AR cells + 2 uM doxorubicin) 7.14% | inhibition [7] 6.1% | inhibition [8] 1.31% | growth inhibition [9] -2.97% | growth inhibition [10] -1.67% | viability increase [11] 0.52% | viability [12] 103% | viability [13] 105% | inhibition [14] 0.055% | RAM network inhibition [15] 2.45%
93.7%: viability [6, 17]
86.5%: viability [6, 16]
88%: viability [1]

COc1ccc(-n2c(=O)c3c4c(sc3n3cnnc23)CC(C)CC4)cc1 (configuration not stated)
95.5%: viability [1]
51%: viability [6, 16]
inactive: Her2 level [2] 88.5% | viability [3] 95.5% | viability [4] 67.8% | viability [5] 72.2% | differential viability (reversal) ([6]; H69AR cells + 2 uM doxorubicin) 21.2% | inhibition [7] -8.11% | inhibition [8] 0.98% | growth inhibition [9] -10.9% | growth inhibition [10] 9.5% | viability increase [11] -5.52% | viability [12] 87.8% | viability [13] 92.2% | inhibition [14] -0.585% | RAM network inhibition [15] 2.05%
72.2%: viability [6, 17]

O=C1CCCC2=C1C(c1cccc(Br)c1)n1nc(-c3ccco3)nc1N2 (configuration not stated)
103%: viability [6, 17]
inactive: Her2 level [2] 73% | viability [3] 95.5% | viability [4] 80.6% | viability [5] 103% | differential viability (reversal) ([6]; H69AR cells + 2 uM doxorubicin) 2.4% | inhibition [7] -1.73% | inhibition [8] -2.95% | growth inhibition [9] -11.7% | growth inhibition [10] -0.21% | viability increase [11] -2.06% | viability [12] 81.5% | viability [13] 76.5% | RAM network inhibition [15] 0.99%
100%: viability [6, 16]
95.5%: viability [1]

CC1=C(C(=O)OC(C)C)C(c2cccc(F)c2)n2ncnc2N1 (configuration not stated)
91.7%: viability [6, 16]
inactive: Her2 level [2] 112% | viability [3] 103% | viability [4] 101% | viability [5] 90.7% | differential viability (reversal) ([6]; H69AR cells + 2 uM doxorubicin) -1.02% | inhibition [7] 0.27% | inhibition [8] 3.83% | growth inhibition [9] -7.79% | growth inhibition [10] -4.85% | viability increase [11] 0.62% | viability [12] 103% | viability [13] 100% | inhibition [14] 1.74% | RAM network inhibition [15] 5.32%
90.7%: viability [6, 17]
103%: viability [1]

Cc1cccc(N2CCN(C(=O)Cn3nc(Cc4ccncc4)c4ccccc4c3=O)CC2)c1C
83%: viability [1]
inactive: Her2 level [2] 82% | viability [3] 83% | viability [4] 83.9% | viability [5] 75.9% | differential viability (reversal) ([6]; H69AR cells + 2 uM doxorubicin) -7.61% | inhibition [7] -5.6% | inhibition [8] 1.5% | growth inhibition [9] 1.35% | growth inhibition [10] 6.96% | viability increase [11] 1.06% | viability [12] 70.7% | viability [13] 76% | inhibition [14] 0.445% | RAM network inhibition [15] 3.21%
75.9%: viability [6, 17]
83.5%: viability [6, 16]

COc1ccc(C(=O)Nc2nncs2)c(OC)c1
inactive: Her2 level [2] 112% | viability [3] 95.5% | viability [4] 93.1% | viability [5] 96.9% | differential viability (reversal) ([6]; H69AR cells + 2 uM doxorubicin) 6.36% | inhibition [7] -3.46% | inhibition [8] 3.33% | growth inhibition [9] -4.15% | growth inhibition [10] -11.7% | viability increase [11] -0.64% | viability [12] 102% | viability [13] 93.9% | RAM network inhibition [15] 5.61%
96.9%: viability [6, 17]
90.5%: viability [6, 16]
95.5%: viability [1]

COc1cccc(C2CC(c3ccc(C)cc3)Nc3nc(N)nn32)c1 (configuration not stated)
inactive: Her2 level [2] 98.5% | viability [3] 88% | viability [4] 99.2% | viability [5] 97.9% | differential viability (reversal) ([6]; H69AR cells + 2 uM doxorubicin) 4.01% | inhibition [7] -0.4% | inhibition [8] -5.9% | growth inhibition [9] -2.17% | growth inhibition [10] 2.23% | viability increase [11] 0.54% | viability [12] 98.6% | viability [13] 95.5% | inhibition [14] 0.515% | RAM network inhibition [15] -0.56%
97.9%: viability [6, 17]
88%: viability [1]
93.9%: viability [6, 16]

COc1ccc(CCNc2oc(COc3ccccc3Cl)nc2C#N)cc1OC
96.3%: viability [6, 16]
92.2%: viability [6, 17]
90%: viability [1]
inactive: Her2 level [2] 87% | viability [3] 90% | viability [4] 56.8% | viability [5] 92.2% | differential viability (reversal) ([6]; H69AR cells + 2 uM doxorubicin) -4.1% | inhibition [7] -1.6% | inhibition [8] -1.83% | growth inhibition [9] -10% | growth inhibition [10] -0.295% | viability increase [11] -1.73% | viability [12] 88.5% | viability [13] 73.2% | inhibition [14] 1.5% | RAM network inhibition [15] 2.3%

O=C(NC1CCCc2ccccc21)c1ccc(CNc2c(N3CCOCC3)c(=O)c2=O)cc1 (configuration not stated)
77.5%: viability [6, 16]
91.7%: viability [6, 17]
86.5%: viability [1]
inactive: Her2 level [2] 100% | viability [3] 86.5% | viability [4] 95.5% | viability [5] 91.7% | differential viability (reversal) ([6]; H69AR cells + 2 uM doxorubicin) 14.2% | inhibition [7] 1.79% | inhibition [8] 2.67% | growth inhibition [9] -3.71% | growth inhibition [10] -2.73% | viability increase [11] -3.89% | viability [12] 89.1% | viability [13] 59.3% | RAM network inhibition [15] 6.53%

— PubChem BioAssay
